Reference: PubChem BioAssay (NCI)
This is part of a sample that, as a whole, favours compounds with a hit. Of some 83,000 tested, about 20% had one in any assay.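 In brief: 96-well plates, 48 h treatment, single concentration, percent growth endpoint.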 Unmarked numbers belong to inactive results. Activity calls are given as the source filed them. How the source made its calls: active means growth percent below 10; inactive means the rest.

test system: SN12C renal; experiment: NCI-60 one-dose screen, 48 h (100 = growth as untreated, 0 = no growth, -100 = all killed); conditions: 10 µM unless noted

SMILES	growth
O=S(=O)(NCCCNc1nccc(-n2ccc3cccnc32)n1)c1cccc(C(F)(F)F)c1	108%
CC(C)(C)n1cc(-c2ccnc(NCCNS(=O)(=O)c3ccc(F)cc3)c2)c(-c2cccc(O)c2)n1	55.8%
Cc1ccc(-c2cc3nc(C(Cl)Cl)nc(-c4ccccc4C)n3n2)cc1	86.7%
O=C(NNC(=O)N1c2ccccc2C=Cc2ccccc21)c1ccc2ccccc2c1	90.5%
CN(C[C@H]1Cc2c(cccc2N2CCN(Cc3ccccn3)CC2)CN1)[C@H]1CCCc2cccnc21	53.5%
CCCCCCCCC(C)OC(=O)c1nn(C(C)=O)c2ccccc12 (centres undefined)	102%
OC(c1cc2cc(Br)ccc2c2cc(Br)ccc12)C1CCCCN1 (centres undefined)	-73.8% (active)
O=C(NS(=O)(=O)c1ccc2ccccc2c1)n1cc(-c2ccncc2)c(-c2ccc(Cl)c(O)c2)n1	68.8%
Cc1cc(N)n(S(=O)(=O)c2oc(-c3ccccc3)nc2C#N)n1	83.9%
O=[N+]([O-])c1ccc(C(c2ccccc2)c2ccccc2)cc1	92%
CN(C)c1oc(C2OC2c2ccccc2)nc1C#N (centres undefined)	95.1%
Cc1ccc(S(=O)(=O)NC(=O)n2cc(-c3ccncc3)c(-c3ccc(Cl)c(O)c3)n2)cc1	99.9%
CN(CCCCN(C[C@H]1Cc2ncccc2CN1)[C@H]1CCCc2cccnc21)C1CCC(F)(F)CC1	86.1%
Cc1cc(C2(c3cc(C)c(O)cc3C)OS(=O)(=O)c3ccccc32)c(C)cc1O	96.7%
CC1CN(c2oc(-c3ccccc3)nc2C#N)CC(C)O1 (centres undefined)	97.9%
NC(=O)CCCN1C/C(=C\c2ccccc2)C(=O)c2ccccc21	92.4%
Cc1ccc(S(=O)(=O)NCCCNc2cc(-c3cn(C(C)(C)C)nc3-c3cccc(O)c3)ccn2)cc1	64.6%
Cc1nc2ncccc2nc1Nc1ccc(S(=O)(=O)Nc2ccccn2)cc1	93.7%
COc1ccc(NC(=O)c2c(Nc3ccc(OC)cc3OC)n[nH]c2N)c(OC)c1	90%
CCOC(=O)c1cn2c3c(cc(C)cc3c1=O)C(=O)/C(=C/c1ccccc1)C2	94.2%

SMILES	growth
N=c1ccc2nc3ccc(N)cc3sc-2c1	6.7% (active)
CC12CCC3C4(C)COC(c5ccccc5Cl)OC4CCC3(C)C1CC(C1=CCOC1=O)O2 (centres undefined)	70.2%
C=C1CCC2C(C)(CO)C(O)CCC2(C)C1CC(NCc1ccccc1)C1=CCOC1=O (centres undefined)	93.1%
c1cc(C2=N[C@@H]3c4ccccc4C[C@@H]3O2)nc(C2=N[C@@H]3c4ccccc4C[C@@H]3O2)c1	97%
COC1=C(OC)C(=O)C(CCCCCCCCCC[P+](c2ccccc2)(c2ccccc2)c2ccccc2)=C(C)C1=O	-74.8% (active)
COc1ccc(-c2cc(-c3ccccc3)nc(SCCCC(=O)NO)n2)cc1OC	13.8%
N=C(N)c1ccc(-c2cc(Cl)cc(Cl)c2)cn1	91.6%
Nc1cccc(-c2nc3sccn3c2-c2ccnc(NCCNS(=O)(=O)c3ccc(C(F)(F)F)cc3)n2)c1	63%
C=C1CCC2C(C)(CO)C(O)CCC2(C)C1C/C=C1/C(=O)OCC1O/C=C/c1ccccc1 (centres undefined)	73.8%
CCN(CC)CCC(CNc1ccnc2cc(Cl)ccc12)c1ccccc1 (centres undefined)	75.8%
COc1ccc(-c2ccc(-c3ccc(C(=N)N)cn3)s2)cc1OC	90.6%
Cn1cnc2c(N3CCN(C(=O)OCc4ccc5c(Cl)cc(Cl)c(O)c5n4)CC3)nc(Cl)nc21	63%
C=C1CCC2C(C)(CO)C(O)CCC2(C)C1C/C=C1/C(=O)OCC1Oc1ccccc1C (centres undefined)	85.9%
COc1ccc(S(=O)(=O)NCCCNc2nccc(-n3ccc4cccnc43)n2)cc1	90.9%
CCN(CC)CCC(CNc1ccnc2cc(Cl)ccc12)c1ccc(Cl)cc1 (centres undefined)	42.2%
N=C(N)c1ccc(-c2ccc(-c3ccc(-c4cccs4)s3)s2)cc1	93.7%
COc1ccc(Nc2nn3c(C)cc(C)nc3c2C(=O)Nc2ccc(C)cc2)c(OC)c1	98.4%
CCCCCCN1CSC(=S)N(CCCCCC)C1	104%
O=C(NS(=O)(=O)c1ccccc1)n1cc(-c2ccncc2)c(-c2ccc(Cl)c(O)c2)n1	97.4%
